From PubChem BioAssay AID463190 (Sanford-Burnham Center for Chemical Genomics, 2010)
The campaign covered roughly 330,000 compounds. About 7,300 (2.2%) were called active. The list comes from a sample in which actives are over-represented; it also holds similar structures and randomly drawn compounds. A number with no mark means an inactive call.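 The calls were made as follows: active = inhibition of at least 40%; inactive = the rest.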

Test: growth inhibitors of tim10-1 mutant yeast, primary screen, luminescence, uHTS (AID 463190);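 also: mutant grown at 25 °C; 0% = DMSO wells with yeast and 100% = wells holding no yeast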
Details: S. cerevisiae tim10-1 ts strain growth, BacTiter-Glo, 24 h; at 20 µM; hits give high values

| SMILES | inhibition |
| --- | --- |
| Cc1nc2ccccn2c1P(=S)(N1CCCCC1)N1CCCCC1 | 56.2% (active) |
| CCNc1nc2[nH]c(=O)c3c(c2s1)OC(N)=C(C#N)C3c1cccs1 (stereo not given) | -13.5% |
| O=C(COc1ccc2ccccc2c1)N1CCN(Cc2ccncc2)CC1 | 24.7% |
| O=C1NC(=O)N(c2ccccc2)C(=O)/C1=C/c1ccc([N+](=O)[O-])s1 | 81.2% (active) |
| CCCCCn1c(=O)c(C(=O)NCc2ccccc2)c(O)c2ccccc21 | -27.8% |
| COC(=O)C1=C(c2cc3ccccc3s2)C[C@@H]2CC[C@H]1N2C(=O)NCCO | -17% |
| Fc1ccc(C2N3CCCN23)cc1 (stereo not given) | -13.4% |
| O=C(O)c1ccccc1NC(=O)C1C2CCC(O2)C1C(=O)O (stereo not given) | -7.62% |
| COc1ccc(N2C(=O)/C(=C/c3ccco3)C(=O)NC2=S)cc1 | 23.1% |
| COc1cccc(N2C(=O)NC(=O)/C(=C\c3ccc([N+](=O)[O-])s3)C2=O)c1 | 70.3% (active) |
| CN(C)C(=O)Oc1cc(=O)n2c3c(cccc13)CCC2 | 13.3% |
| O=C1C2(Cl)C3(Cl)C4(Cl)C(Cl)(Cl)C5(Cl)C3(Cl)C1(Cl)C5(Cl)C24Cl (stereo not given) | -91.8% |
| CCCCCn1c(=O)c(C(=O)Nc2c(C)n(C)n(-c3ccccc3)c2=O)c(O)c2ccccc21 | 45.4% (active) |
| N#CC1=C(N)Oc2c(c(=O)oc3ccccc23)C1c1ccccc1OC(=O)c1cccs1 (stereo not given) | 46.4% (active) |
| O=C(O)CCn1cc(C=C2C(=O)NC(=S)NC2=O)c(-c2cccc(Br)c2)n1 | 23.4% |
| COc1ccc2c(c1O)-c1cccc3c1[C@@H](C2)N(C)CC3 | -10% |
| COP(=O)(OC)C(NC(=O)c1ccc(C)cc1)C(Cl)(Cl)Cl (stereo not given) | 11% |
| COC(=O)C1=C(c2ccc(F)cc2OCc2ccccc2)C[C@@H]2CC[C@H]1N2C(=O)NCc1ccc2[nH]ccc2c1 | 9.44% |
| CNP1(NC)=Nc2nn(-c3ccccc3)c(N)c2C(c2ccccc2)=N1 | -2.7% |
| CC1C2Cn3c(nc4ccccc43)C1N(C)O2 (stereo not given) | -11.3% |
| COc1cccc(N2C(=O)NC(=O)/C(=C\c3cn(C)c4ccccc34)C2=O)c1 | 13.4% |
| CC(=O)N(C1=NCCCS1)c1ccccc1F | 3.96% |
| CCCCn1c(=O)c(C(=O)Nc2ccccc2Cl)c(O)c2ccccc21 | 2.29% |
| CCc1ccc(OCC(=O)N2CCN(CC(=O)Nc3ccccc3Cl)CC2)cc1 | 12.7% |
| O=C(CCCn1c(=O)[nH]c2cc(Cl)ccc2c1=O)N1CCC2(CC1)OCCO2 | 17.3% |
